Screening results deposited in PubChem BioAssay by several laboratories.
The list is not random: actives were taken first. Their share in the collection is about 1.3%.
GALR2 ag = activates the human galanin receptor 2. O43603. activation, % (concentration not given with the values). GALR2-expressing cells, agonist activation read-out. 0.48% of 140,000 active; in the data active = activation above about 5%, passing the limit was not always enough;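 also: 0% = vehicle buffer wells and 100% = reference agonist at full effect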
Target sequence (O43603 whole entry, looked up): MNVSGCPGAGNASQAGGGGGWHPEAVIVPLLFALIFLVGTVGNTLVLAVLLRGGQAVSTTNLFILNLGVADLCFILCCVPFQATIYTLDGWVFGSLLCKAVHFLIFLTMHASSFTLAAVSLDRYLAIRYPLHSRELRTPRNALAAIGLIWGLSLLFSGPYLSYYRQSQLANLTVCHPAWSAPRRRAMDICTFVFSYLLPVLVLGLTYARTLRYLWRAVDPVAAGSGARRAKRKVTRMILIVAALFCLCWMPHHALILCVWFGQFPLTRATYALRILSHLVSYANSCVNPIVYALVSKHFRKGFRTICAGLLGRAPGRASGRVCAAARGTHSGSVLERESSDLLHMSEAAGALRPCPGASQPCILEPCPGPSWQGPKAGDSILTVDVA
S1P2 agonist = S1P2 (human) receptor agonism. 0.46% of 97,000 active. activation, % at 4.5 µM. S1P2-expressing cell line, agonist reporter read-out. O95136; in the data active = activation above about 16%;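 also: 0% = vehicle low control and 100% = maximal reference agonist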
Phagocytosis inh = macrophage phagocytosis inhibition; J774A.1 macrophage IgG-bead phagocytosis, imaging; inhibition, % at 5 µM; 0.07% of 110,000 active; AID 1029;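 active = inhibition above the mean of the plate negative controls plus 5 SD, cut at about 13% in these data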;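 also: phagocytic index as fraction of beads internalized from green versus red external bead signal; plate controls were DMSO negative control for no effect and cytochalasin-D positive control for full effect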
GALR2 antag = blocks the human galanin receptor 2. inhibition, % at 4 µM. 0.39% of 140,000 active. O43603. AID 828. GALR2-expressing cells, antagonist mode; in the data active = inhibition above about 27%;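 also: cells stimulated with galanin 1-16 at roughly its EC80; 0% = agonist challenge control and 100% = basal control without agonist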
S1P2 antag = blocks the human S1P2 receptor | 0.21% of 97,000 active | inhibition, % at 5 µM | O95136 | AID 736 | cell-based S1P2 antagonist assay, inhibition at 5 uM; in the data active = inhibition above about 45%;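 also: CRE beta-lactamase reporter cells expressing human S1P2 stimulated with S1P; 0% = agonist at EC80 alone and 100% = agonist plus reference antagonist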
GALR2 agon conf = GALR2 (human) agonism confirmed; 10% of 460 active; AID 864; activation, % at 5.6 µM; GALR2-expressing cells, agonist activation; shares compounds with GALR2 ag; in the data active = activation above about 8.4%;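 also: 0% = buffer-only vehicle wells and 100% = full reference agonist response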
BLA activ ctr = activates beta-lactamase reporter in GALR2 agonist counterscreen | CHO NFAT-bla reporter, beta-lactamase FRET activation | activation, % at 5.6 µM | shares compounds with GALR2 ag | 10% of 460 active | AID 865;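 active = activation above the screen-wide mean activation plus 3 SD, cut at about 8% in these data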;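 also: 0% = DMSO with PBS wells and 100% = thapsigargin positive control wells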
Numbers without * were called inactive.

For O=c1cc(O)c2c(=O)n(-c3ccccc3)c3c(c2o1)CCCCCC3 the results were GALR2 ag -1, Phagocytosis inh -3 and GALR2 antag -11.
Screening O=C(CCSCCc1ccccn1)Nc1ccc(Cl)cn1 returned GALR2 ag 11, S1P2 agonist -4, GALR2 antag -6, S1P2 antag 2, GALR2 agon conf -1 and BLA activ ctr 0.
`CCCCCCc1cc2cc(S(=O)(=O)c3ccc(F)cc3)c(=O)oc2cc1O` gave GALR2 ag 14*, Phagocytosis inh 0, GALR2 antag -3, GALR2 agon conf 16* and BLA activ ctr 41*.
CC(C)c1cc(C(=O)N/N=C/c2cccnc2)n[nH]1 was read as GALR2 ag 1, Phagocytosis inh -4 and GALR2 antag -10.
For CCN(CC)c1ccc2c(c1)oc(=O)c1c(Cl)cc(=O)oc12 the results were GALR2 ag 20*, S1P2 agonist 14, Phagocytosis inh 2, GALR2 antag -2, S1P2 antag 19, GALR2 agon conf 6 and BLA activ ctr 12*.
Screening O=C(CSCCO)Nc1cccc2ccccc12 returned GALR2 ag -2, S1P2 agonist -3, Phagocytosis inh 0, GALR2 antag 12 and S1P2 antag -6.
COc1ccc2[nH]c(=O)c(CN(CCCN(C)C)C(=O)Nc3ccccc3)cc2c1 was read as GALR2 ag -1, S1P2 agonist -3, Phagocytosis inh 0, GALR2 antag -1 and S1P2 antag 13.
For Cc1cc(/C=N/NC(=O)Cn2c3ccccc3c(=O)c3ccccc32)c(C)n1-c1ccccc1 the results were GALR2 ag 10, S1P2 agonist 4, GALR2 antag -18, S1P2 antag -9, GALR2 agon conf 1 and BLA activ ctr 0.
Screening CCCn1c(C(=O)OC)cc2c1ccn2-c1ccc(F)cc1 returned GALR2 ag 5.6*, S1P2 agonist -1, GALR2 antag -17 and S1P2 antag 7.
`O=C(C1=C[C@@H]2[C@H]3C(=O)N(c4ccccc4)C(=O)[C@H]3[C@@H](C(=O)c3ccc(Cl)cc3)N2C=C1)c1ccccc1` gave GALR2 ag -2, Phagocytosis inh -7 and GALR2 antag -2.
For Cc1cc(C(=O)O)c(=O)[nH]c1C the results were GALR2 ag 0, S1P2 agonist -6, Phagocytosis inh -3, GALR2 antag -5 and S1P2 antag -13.
For COC(=O)C1=CNC=C(C(=O)OC)C1c1ccccc1Cl the results were GALR2 ag 9, S1P2 agonist 7, Phagocytosis inh -3, GALR2 antag 1, S1P2 antag 1, GALR2 agon conf 1 and BLA activ ctr 3.
For Cc1nnc(SCC(=O)c2cc(C)n(-c3ccc4c(c3)OCO4)c2C)s1 the results were GALR2 ag 10, S1P2 agonist -5, Phagocytosis inh 0, GALR2 antag -8, S1P2 antag -5, GALR2 agon conf -1 and BLA activ ctr -2.
For CN(C)CCNS(=O)(=O)c1ccc(N2CCN(c3ccc(F)cc3)CC2)c([N+](=O)[O-])c1 the results were GALR2 ag 0, Phagocytosis inh 0 and GALR2 antag -5.
COCCn1c(=NC(C)=O)sc2cc([N+](=O)[O-])ccc21 was read as GALR2 ag 6.2*, Phagocytosis inh -3 and GALR2 antag 1.
For Cc1cccc(NC(=O)/C(C#N)=C/c2cn(CC(=O)NCc3ccco3)c3ccccc23)c1C the results were GALR2 ag 29*, Phagocytosis inh -4, GALR2 antag 6, GALR2 agon conf 11* and BLA activ ctr 8.2*.
`COc1ccc(NS(=O)(=O)Cc2ccccc2Cl)cn1` gave GALR2 ag 0, S1P2 agonist -6, Phagocytosis inh 1, GALR2 antag 2 and S1P2 antag 20.
CCOc1ccc(C(=O)Nc2cc(S(=O)(=O)Nc3ccccc3Cl)ccc2N2CCOCC2)cc1 was read as GALR2 ag 1, Phagocytosis inh 0 and GALR2 antag -1.
`CCN(CC)Cc1c(O)c(Cl)cc2c(C)c(C)c(=O)oc12` gave GALR2 ag 2, S1P2 agonist 1, Phagocytosis inh 0, GALR2 antag -7 and S1P2 antag 3.
For COc1ccc(/C=c2\sc3nc(-c4ccccc4)c(-c4ccccc4)n3c2=O)cc1OC the results were GALR2 ag -2, S1P2 agonist 22*, Phagocytosis inh -2, GALR2 antag -14 and S1P2 antag -3.
For Cn1c(=O)[nH]c(=O)c2c1nc(N1CCNCC1)n2Cc1cccc2ccccc12 the results were GALR2 ag 15*, S1P2 agonist -4, Phagocytosis inh 2, GALR2 antag 5, S1P2 antag -6, GALR2 agon conf 0 and BLA activ ctr -1.
For O=C(c1ccccc1)c1cc2ccc(O)cc2oc1=O the results were GALR2 ag -1, S1P2 agonist 0, GALR2 antag 3 and S1P2 antag 12.
For Cc1ccc(NC(=O)Cn2c(/C=C/c3ccccc3)nc3ccccc32)cc1C the results were GALR2 ag 8, S1P2 agonist -5, Phagocytosis inh 0, GALR2 antag 3, S1P2 antag -5, GALR2 agon conf 6 and BLA activ ctr 7.
For CCOC(=O)/C=C1\NC(=O)C(C)S1 (stereo not given) the results were GALR2 ag -1, S1P2 agonist 0, Phagocytosis inh 0, GALR2 antag 1 and S1P2 antag 3.
`c1ccc2nc3c(nc2c1)[nH]c1ccccc13` gave GALR2 ag -1, Phagocytosis inh 0 and GALR2 antag 10.
For CCn1c(C)cc(/C=C2/NC(=O)N(CC(=O)Nc3cccc(C)c3)C2=O)c1C the results were GALR2 ag 8.0*, Phagocytosis inh -7 and GALR2 antag -10.
Screening CC(C)c1ccc(/C=N/Nc2cc(N3CCOCC3)nc(N3CCOCC3)n2)cc1 returned GALR2 ag 0, Phagocytosis inh -8 and GALR2 antag -5.
Screening Cc1ccsc1/C=N/NC(=O)Cc1cccn1C returned GALR2 ag -1, Phagocytosis inh -1 and GALR2 antag -8.
Screening COc1ccc2[nH]c3c(NCCN(C(C)C)C(C)C)ncnc3c2c1 returned GALR2 ag 0, S1P2 agonist -6, Phagocytosis inh 0, GALR2 antag 6 and S1P2 antag -11.
`Cc1ccc(S(=O)(=O)N/N=C/c2cccc([N+](=O)[O-])c2)cc1` gave GALR2 ag 0, Phagocytosis inh -7 and GALR2 antag 3.
